Sampled rows, rich in hits. Any-hit rate of the full collection: about 19%.
IL-1B inflam inh = qHTS for Inhibitors of Inflammasome Signaling: IL-1-beta AlphaLISA Primary Screen. THP-1 LPS/ATP IL-1B secretion, AlphaLISA, 16 h; stronger effect = lower value. activity change, % at 57.5 µM. hit rate 4.7% among 360,000. AID 743279, 2014; in the data active = activity change below about -50%; inconclusive = mostly about -30% to -49%
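Secreted IL-1B measured by AlphaLISA bead assay after 16 h compound exposure of THP-1 cells; compounds (final up to 57.5 uM) added 1 h before LPS (250 ng/mL) and ATP (1.25 mM) stimulation; lower signal means less secretion.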
TDP1 cell CPT = qHTS for Inhibitors of human tyrosyl-DNA phosphodiesterase 1 (TDP1): qHTS in cells in presence of CPT | hit rate 12% among 420,000 | Potency, µM (top dose mostly 46.2 µM), most hits filed as inhibitors | chicken DT40 Tdp1-/-;hTDP1 cells + 20 nM CPT, ATP luminescence, 48 h; note: nearly all actives have a fitted effect of over 55% in size
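Chicken DT40 Tdp1-/- cells stably complemented with human TDP1 were seeded at 400 cells/well in medium containing 20 nM camptothecin, exposed to pin-transferred compounds, and grown at 37 °C for at least 48 hr. Viability was read as ATP luminescence.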
HT1080-NT tox = qHTS for induction of synthetic lethality in tumor cells producing 2HG: qHTS for the HT-1080-NT fibrosarcoma cell line; HT-1080-NT fibrosarcoma viability, CellTiter-Glo ATP luminescence, 48 h; Potency, µM (titrated, usually from 46.1 µM), usual class: cytotoxic; hit rate 1.6% among 360,000; AID 686970, 2013;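 note: NT is the 2HG producing partner of a matched IDH1 knockdown line; nearly all actives have a fitted effect of over 55% in size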
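Compounds were tested in concentration-response format on HT-1080-NT cells for 48 hours at 37 degrees C. Cell viability came from CellTiter-Glo luminescence; curves were classified by r2, response magnitude and activity.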
ELG1 repair inh = qHTS screen for small molecules that inhibit ELG1-dependent DNA repair in human embryonic kidney (HEK293T) cells expressing luciferase-tagged ELG1. Potency, µM (top dose mostly 46.1 µM), usual class: inhibitors. hit rate 2.3% among 330,000. HEK293T ELG1-luciferase reporter, luminescence, 16 h; DNA damage induced by 5-fluorouridine. AID 504467, 2011; note: nearly all actives have a fitted effect of over 55% in size
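Luminescence from the luciferase reporter, measured 30 min after ONE-Glo reagent at room temperature, was the read-out. Beforehand, 2,000 cells per well were exposed for 16 hr at 37 °C to 5-fluorouridine together with compound or vehicle.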
TDP1 cell noCPT = qHTS for Inhibitors of human tyrosyl-DNA phosphodiesterase 1 (TDP1): qHTS in cells in absence of CPT; DT40 Tdp1-/- hTDP1 cells, no CPT, ATP luminescence, 48 h; hit rate 15% among 420,000; Potency, µM (titrated, usually from 46.2 µM), actives largely listed as inhibitors; note: nearly all actives have a fitted effect of over 55% in size
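Growth of hTDP1-complemented DT40 Tdp1-knockout cells is measured by ATP luminescence after at least 48 hr compound exposure at 37 °C, with DMSO substituting for the 20 nM CPT used in the parallel screen.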
HT1080 IDH1KD tx = qHTS for induction of synthetic lethality in tumor cells producing 2HG: qHTS for the HT-1080-IDH1KD cell line. HT-1080 IDH1 knockdown viability, ATP luminescence, 48 h. Potency, µM (series often up to 46.1 µM), actives largely listed as cytotoxic. AID 686971, 2013. hit rate 2% among 360,000
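Knockdown cells (IDH1KD HT-1080) received compounds 2 h after plating at 750 cells/well and were kept 48 h at 37 °C in 5% FBS RPMI. A CellTiter-Glo luminescence read gave % activity for curve fitting.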
Numbers stand for hits; n = inactive; u = inconclusive; x = no result shown; [ ] = another dose, or the depositor's remark. Unless noted, calls come from the whole dose curve; as a rule, active = well fitted curve in the direction sought with a large enough effect; inconclusive = small, poorly fitted or top-dose-only effect, or another doubt; inactive = no such curve, though single readings can be large; an effect the other way counts as inactive or inconclusive.

SMILES	IL-1B inflam inh	TDP1 cell CPT	HT1080-NT tox	ELG1 repair inh	TDP1 cell noCPT	HT1080 IDH1KD tx
NS(=O)(=O)c1ccc(CCNC(=O)COC(=O)c2nc(Cl)ccc2Cl)cc1	n	n	n	n	n	n
COc1ccc(C2CC(c3ccccc3Cl)Nc3ncnn32)cc1OC (stereo unspecified)	n	n	n	n	u	n
CCCCCn1nc(C(=O)OCC(=O)c2c(N)n(C)c(=O)n(C)c2=O)c2ccccc2c1=O	-53	u	n	u	21µM	n
N#C/C(=C/c1ccc2c(c1)OCO2)C(=O)Nc1ccc(O)cc1	n	7.31µM	n	u	11.6µM	n
O=C(NNC(=S)Nc1ccccc1)c1cc(-c2cccnc2)nc2ccccc12	n	n	n	n	n	n
CN(C(=O)CSc1nnc(-c2ccc(F)cc2)c2ccccc12)C1CCS(=O)(=O)C1 (stereo unspecified)	-91	n	n	n	n	u
O=C1NC[C@H](CCCCN2C[C@H](Cc3ccccc3)N(CCC3CCCCC3)C(=O)C2=O)N(CC2CCCCC2)C1=O	n	u	n	x	n	n
Cc1cc(C)cc(NC(=O)C(OC(=O)c2cc[n+]([O-])cc2)c2ccccc2)c1 (stereo unspecified)	n	u	n	n	n	n
O=C(Nc1ccccc1)Nc1cccc(C(F)(F)F)c1	n	u	n	n	u	n
CCN(CCCCN1C(=O)c2ccccc2C1=O)c1ccc2c(c1)C(=O)N(C)C2=O	n	u	n	16µM	18µM	n
CC(C)COc1ccc(C(=O)N2C(=O)c3ccc(N)cc3C2=O)cc1	n	n	n	n	n	n
COc1ccc(CNC(=O)c2cc3cc(OC)ccc3oc2=O)cc1	n	18µM	n	n	12µM	u
O=C(c1ccc2c(c1)OCO2)C1CCCN(Cc2cn[nH]c2-c2ccccc2)C1 (stereo unspecified)	n	n	n	n	n	n
Oc1[nH]c2ccc(Br)cc2c1N=NC(=S)N1CCOCC1	n	0.73µM	u	n	0.73µM	1µM
COCCN1Cc2cccc(C(=O)Nc3ccc(C(=O)OC)cc3)c2C1=O	x	n	x	x	n	x
CCN(CC)CC(=O)Nc1ccc(Oc2ccc(NC(=O)CN(CC)CC)cc2)cc1	-58	n	u	n	n	n
O=c1[nH]c(=S)[nH]c2c1[C@H](C1CC1)O[C@H](CCc1ccccc1)C2	n	u	n	x	13µM	n
CC(C)[C@@H]1C(=O)N(S(C)(=O)=O)[C@H]2CCN(C(=O)/C=C\CN3CCCCC3)[C@@H]12	x	33.5µM	x	x	u	x
Cn1cccc1C(=O)c1ccc(Cl)cc1Cl	n	n	n	n	n	n
O=C(CN(C1CCCCC1)S(=O)(=O)c1ccccc1)NCC1CCCO1 (stereo unspecified)	n	n	n	n	n	n
COc1ccc(NC(=O)c2c(N)cnn2C)cc1	n	n	n	n	n	n
CC1(C(=O)NS(=O)(=O)c2ccccc2Cl)CCN1C(=O)CC(c1ccccc1)c1ccccc1 (stereo unspecified)	n	4.11µM	n	x	7.31µM	n
COc1ccc(CNc2ncnc3c2nc2n3CCCC2)cc1	x	u	x	x	n	x
